Assay results published in PubChem BioAssay AID1347423 (Functional Genomics Laboratory (NCATS/FGL), 2020).
The campaign covered roughly 52,000 sequences. About 210 (0.4%) were called active. The sample as a whole holds a higher share of actives than the screen did. Values without a mark were called inactive.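 How the source made its calls: active means gene whose silencing raises cell survival under the drug, median off-target-corrected z-score across its silencing RNAs 2 or more; inactive means the rest.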

assay: Resistance to Poly (ADP-Ribose) Polymerase inhibitor: Gene Identification via Genome-wide siRNA Screen; conditions: mouse BRCA2 R2336H ES cells, olaparib, CellTiter-Glo viability; hits give high values
From the text: The role of Poly (ADP-Ribose) Polymerase (PARP) proteins in DNA repair has been elegantly utilized for the synthetic lethality-based treatment of BRCA-deficient tumors by PARP inhibitors. PARP inhibitors are now being used for treatment of BRCA-deficient breast and ovarian cancers. […] While several mechanisms of drug resistance have been identified, majority of these tumors develop drug resistance due to unknown causes. To identified novel regulators of chemo-resistance in BRCA2-mutated cells, we performed a genome wide siRNA library screen. We have found ES cells expressing a hypomorphic allele of BRCA2 to be hypersensitive to PAPP inhibitors (such as olaparib). We used ES cells expressing a mutant allele of BRCA2 that has a single amino acid substitution at position 2336 (arginine to histidine, R2336H). The screen was conducted using an Ambion (Thermo) Silencer Mouse Genome siRNA collection. The library targets 17,575 mouse genes with 3 siRNAs per gene. TET2 (E130014J05Rik) was identified as a top candidate.
Transfections were performed in 384 well plates (Corning 3707). Plates were coated with 0.1% gelatin in H2O overnight at ambient temperature. Gelatin solution was aspirated (BioTek EL406) and siRNAs were printed using a Bravo VPrep liquid handler integrated within a BioCel automation platform (Agilent). Cell viability was measured using CellTiter Glo (Promega). For transfections, […] of serum free media containing Lipofectamine RNAiMax […] was added to wells containing siRNA (0.8pmol). Lipid and siRNA were allowed to complex for 45 min at ambient temperature before addition of 1000 cells in DMEM, 30% FBS to yield final transfection mixtures containing 20 nM siRNA in DMEM, 15% FBS. PARPi (olaparib, AZD2281) was added 48 h post-transfection (500 nM) and viability (CellTiter Glo, Promega) was assayed 72 h later on a PerkinElmer Envision 2104 Multilabel plate reader. Ambion Silencer Select Negative Control #2 was incorporated on all screening plates (16 wells) and the median negative control value on each plate was used for normalization. An siRNA targeting Trp53 was used as a positive control. This control yielded a median protective effect of ~1.9 fold versus negative control throughout the screen. The median absolute deviation (MAD) based z-score was calculated for each siRNA. Genes were then ranked by taking the median value for all siRNAs tested against a given gene. Scores were also adjusted for seed-based off-target effects to help deprioritize likely false positives.

Sequence	z-score
GGAGCCGAGUACAACAUCATT against Galgt1	0.763
GGCUACGAAACCAGAAGAUTT against Shd	0.117
GGAAGACCGUACUAUGUUUTT against Gtl2	-2.38
GGCACAGAAAUUAUGUUCUTT against 1810012H11Rik	-0.685
GGGUAGCUGGCGAAUCAAATT against Ptpro	1.43
GCGAUUAAUGGCAUAGUUUTT against Sara1	-1.04
GGUGAUAACUCCCUAGUAGTT against Rai12	-1.43
GGUGCCUAAUGGAUAAGAATT against Thrap2	0.923
CGACAUGUAAAACUAUUGUTT against BC034097	0.0442 (active)
GGGAAAAAUAUCAGUUAUGTT against Khdrbs1	1.08 (active)
GGUUGAAUAUUGAAUGGAATT against 9130422G05Rik	0.44
GCCUCAAAACUUCUUGUUCTT against Mxd3	0.892
GCUUUUGAUAUUCCACGUUTT against Pole2	-0.0546
CCUGCAGCUGUAAAACCUGTT against Mt4	-0.909
CGUACAAGACCAACAGAAGTT against D8Ertd82e	2.36
GGGAUCGAUCAAUCAUAACTT against Tcfap2c	1.8
GGGACACAAUUCUUUGAAATT against G630009D10Rik	0.375
GGACGUGUGGCUGUUGACATT against Sdc1	-2.23
CCUAUGUCAUCAUUGGAGUTT against 2310005G13Rik	0.537
GGCAGUGGCUUGGAUAAAUTT against 5730457F11Rik	2.83 (active)
GGACGUGACAGACAUUAUUTT against Htr5b	-0.897
GGUUGACAUCGACCAAUCATT against Klhl1	1.3 (active)

Sequence	z-score
GGAACUGAUAACCAGCCAGTT against 1700029B21Rik	-0.44
CCUCUCCAACAACCAACUATT against 2900010D03Rik	-1.42
CCAUCUAUGAUCCCAGAGCTT against Fbxw9	0.241
CCGUAUCCGGCAUUGGAUUTT against Mrps16	0.345
GGACUUUUACCAGUUCUCCTT against Ece2	0.967
GCUGAUUUCCAAAGAUAAUTT against Glycam1	0.301
GCGACUACUUAGACACUUUTT against 4732481H14Rik	-1.94
CGAUCUACAUCUGCAUCAUTT against Olfr1212	-0.961
CCUGAAAAAAUUUAUCGCCTT against Rnf3	-0.169
GGUCAUUUCAAGUGCUAAGTT against D7Ertd680e	1.01
GGAGACAGAAUGCACAUUUTT against Tff3	-1.75
GCAUUCAGAAUGAGCUGACTT against Nfasc	-0.0641
GGCUGUUUGUGGUAUAGGUTT against Lrrc3	1.52
GGAAUUUUAGCGGAUGAUATT against Smarca3	1.54 (active)
GGAGUACGUUGACAUCAUCTT against Timp4	-1.01
GGAAGAAUUGAACCACAGGTT against Papolg	0.756
CCAUUACACAAAGUUUUGCTT against Stard6	0.874
GCAGAUCUCUUACGUCAUCTT against Adam9	0.749
GGUUAUUAAGAGCACUUUCTT against Catsper3	-0.553
GGUUUCUCUCUACGCUAUGTT against Nrp2	1.81
GGACUACCUCACACUCUUCTT against Oprs1	-0.235
GGCUUUGAUUGAACAUGAGTT against Lypla2	0.783

Sequence	z-score
GUGAUGACUGAGCUUCUAATT against Olfr1446	-1.51
GGAAUGUUCUGUCGCUAUGTT against Nrp1	0.0552
GGUCAUCUAUCGUGUGCUGTT against Lamb2	1.09
GUACGUCAUGGGUCACUUCTT against Pomc1	-0.0856
CCGAAUGGAAUACCAAAUUTT against Cst8	-0.186
GGGCUAUGUGCUCUUUUGUTT against Edg6	0.487
CCAAGCAACACCACUCAUCTT against Centb2	-0.144
GGGAAAUGGCUCAUACUGGTT against 2210010C04Rik	-0.608
GGAGCUCAGAUGCAAUGAGTT against Zfp393	-0.714
GGUGAAAGUGAGAAGGAAGTT against 6720460F02Rik	-0.247
GGGAAAUCAGUUUUACAAATT against Chl1	2.76 (active)
GGGAUGAGUAUGCUUAUGGTT against Rgpr	0.176
GGAAAGCUACUGUCAGAGUTT against Olfr473	0.453
CCACUGAAGUUUUCAUUCUTT against Olfr1055	0.663
GGAAUUUGACAAACUCAGCTT against Rcn3	0.337
GCGAUUUUACGGAUCCGGUTT against Olfr1420	-0.612
GCUACAAUAUGACAAGUGUTT against Adamts5	2.82 (active)
GGAAAAGGAGGUGGUACUGTT against Agc1	0.55
GGAUCUUGAAGACCAAAAATT against 9030409G11Rik	-0.527
CAAACCCAUGUUCUAAAUGTT against Oog3	0.339
GGAGUUGAAGUUUGUGACATT against Acpp	2.3 (active)
GCUUUUGAUCCACAGAUUUTT against Prss33	2.34 (active)

Sequence	z-score
GGAGCCAAGUGUGAUUACATT against Pias3	-1.38 (active)
GGGUUUCUGUUAAUCCACATT against Hist1h3g	-1.25
CCCUAAGUUCUCGUUUCUGTT against Cherp	1.57
GGACAAAGGUGUCAACUCCTT against Crmp1	-0.491
GGGAGAGUCAAAAAAAGAUTT against Khdrbs1	2.83 (active)
GCUAGAACAGCAAAAAAAATT against Scgb3a1	0.00969
GGCACAAAGGCAGUUAUUCTT against 1110049G11Rik	0.847
GGCAACUUUGUUAUAUACATT against Sh2bp1	-0.76
CCUACAUUCACCAAAAGGUTT against Usp9y	0.561
CCGAAAGAACACAAUCUAUTT against Ifi16	-0.1
GGAUUACGGUCACUGCCAUTT against Gabrr2	1.39
GCUCUCAUUAGCAUUAUCGTT against Gria1	-0.366 (active)
GGUCACUGUUUCCCUAGACTT against Prss33	-0.494 (active)
GGCAAACAAAUGGUUUGUUTT against D430030K24Rik	2.76 (active)
CCUAUGAAGCUCCAUUAUGTT against Madcam1	0.762
GGAAAUAAGACUCAGGUCATT against Gtf2a1	-1.44
GGCAGAAGCAAUGAACUAUTT against Npm1	3.59 (active)
CCAGUUGGAAAUAUGACGATT against 2510002A14Rik	0.99
GGGAUACCAUGGGAAUAGUTT against Vps52	0.468
GGAAGCAGAAUUGUAAAGATT against Bid3	2.41 (active)
GGAAAUGCUUCUGAGCUAGTT against 5830417C01Rik	0.677
GGAAACAACGGAUCCAAAATT against Plcb3	2.47 (active)

Sequence	z-score
GGAUCUAUAAGGACUACAUTT against Bmp7	-0.68
GGCAUCUGUUAUUGAAGUGTT against Vit	0.771
GGAUGUUCAUCUAUUUCUUTT against Mja1l	-0.191
GGAGAGAACUGGAAGAGAGTT against 0610040D20Rik	-2.18
GCCACCCACCUAAAAUCAATT against BC025872	0.573
CCCUCUUUAUCGUCUGUGATT against Gpha2	-0.468
GCAUCAAAAUCGGUUUCUGTT against 4930526D03Rik	-0.28
GGUCCUCUAAAGAAUAAAGTT against Ela3b	0.513 (active)
GCAUGCGCGCUACACUCUATT against Adamts5	0.75 (active)
GGAGAGAAAGAAGUUGUUGTT against Lcn5	2.43
CCAUUUAACCGUAAGACGUTT against Krtap8-2	0.535
GCCACCUCUUAUGAGGCUUTT against D630045E04Rik	-1.04
GCACGUAGUAAGAUGUUACTT against Rqcd1	2.53 (active)
GGCUUUUUCCUCUACCCACTT against Trhde	0.762
GGAAUGCCGGAUUGCUCACTT against BC008163	1.25
GGAAAUACGGCUUCAUCUATT against Cyp26a1	0.936
GGUCGGUGUUUUAUCUGCUTT against BC019537	-1.19
CCAUUCGGACCAAAGUGUATT against 4930563C04Rik	-1.48
